Inconclusive results are not listed. Calls of active or inactive are those of the source. The call rests on the fitted dose curve; in most records, active means well fitted inhibition curve with a large enough effect; inconclusive means small, poorly fitted or top-dose-only effect; inactive means flat fitted curve, though single readings scatter.
Test system: not listed separately
Test: qHTS for identification of novel therapeutic agents for treatment of microphthalmiaassociated transcription factor (MiT) renal cell carcinoma (RCC) (AID 1963991)
Conditions: TFE3-RCC viability, CellTiter-Glo, 48 h; measured here: UOK145 Z-AUC; stronger effect = lower value
Outline: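 Three TFE3-fusion RCC lines (UOK109, UOK124, UOK145), 500 cells/well in complete medium, were treated with MIPE 4.0 compounds for 48 hours at 37 C. Viability was by CellTiter-Glo luminescence, normalized to DMSO (100%) and empty wells (0%); curves fitted over 11 concentrations.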

SMILES | z-score
Nc1nc(F)nc2c1ncn2[C@@H]1O[C@H](CO)[C@@H](O)[C@@H]1O | -1.61
CC(C)OC(=O)OCOP(=O)(CO[C@H](C)Cn1cnc2c(N)ncnc21)OCOC(=O)OC(C)C | 0.601
CCN[C@H]1C[C@H](C)S(=O)(=O)c2sc(S(N)(=O)=O)cc21 | 0.605
CN(C)c1ccc(C(=C2C=CC(=[N+](C)C)C=C2)c2ccc(N(C)C)cc2)cc1 | -1.8
COCCCOc1cc(C[C@@H](C[C@H](N)[C@@H](O)C[C@H](C(=O)NCC(C)(C)C(N)=O)C(C)C)C(C)C)ccc1OC | 1.4
CN(C)CCc1c[nH]c2ccc(C[C@H]3COC(=O)N3)cc12 | 0.58
NCCCC(O)(P(=O)(O)O)P(=O)(O)O | 0.216
O=C(O)CSCC(=O)NC1CCSC1=O (centres undefined) | 1.5
CCn1cc(C(=O)O)c(=O)c2cc(F)c(N3CCNCC3)cc21 | 1.26
N[C@@H](Cc1ccc(O)c(O)c1)C(=O)O | 0.282
C[C@@H]1CN(c2c(F)c(N)c3c(=O)c(C(=O)O)cn(C4CC4)c3c2F)C[C@H](C)N1 | 1.6
CC(=O)[C@H]1CC[C@H]2[C@@H]3CC=C4C[C@@H](O)CC[C@]4(C)[C@H]3CC[C@]12C | 0.375
CCN1CCCC1CNC(=O)c1cc(S(N)(=O)=O)ccc1OC (centres undefined) | 0.799
Cn1nnc2c(C(N)=O)ncn2c1=O | 0.42
COc1ccc2c(c1)c(CC(=O)OCC(=O)O)c(C)n2C(=O)c1ccc(Cl)cc1 | 0.507
CC(=O)CC(c1ccccc1)c1c(O)c2ccccc2oc1=O (centres undefined) | 0.641
CC1=C(C(=O)O)N2C(=O)[C@@H](NC(=O)C(N)c3ccccc3)[C@H]2SC1 (some centres undefined) | 0.731
Cn1c(=O)c2c(ncn2CC(O)CO)n(C)c1=O (centres undefined) | 0.429
NNC(=O)c1ccncc1 | 0.436
CO[C@@H]1[C@@H](OC(N)=O)[C@@H](O)[C@H](Oc2ccc3c(O)c(NC(=O)c4ccc(O)c(CC=C(C)C)c4)c(=O)oc3c2C)OC1(C)C | 0.567

SMILES | z-score
NS(=O)(=O)c1cc2c(cc1Cl)NC(C(Cl)Cl)NS2(=O)=O (centres undefined) | 0.519
Cc1nnc(C(=O)NC(C)(C)c2nc(C(=O)NCc3ccc(F)cc3)c(O)c(=O)n2C)o1 | 1.94
Cc1onc(-c2ccccc2Cl)c1C(=O)N[C@@H]1C(=O)N2[C@@H]1SC(C)(C)[C@@H]2C(=O)O | 1.69
O=C(O)c1cccnc1 | 0.253
COc1ccccc1OCC(O)COC(N)=O (centres undefined) | 0.377
CC(C)C[C@H](NC(=O)[C@H](CCc1ccccc1)NC(=O)CN1CCOCC1)C(=O)N[C@@H](Cc1ccccc1)C(=O)N[C@@H](CC(C)C)C(=O)[C@@]1(C)CO1 | -3.3
Clc1ccccc1CN1CCc2sccc2C1 | 0.692
COC(c1ccccc1)(c1ccccc1)[C@H](Oc1nc(C)cc(C)n1)C(=O)O | 0.706
CC1CC2C3CCC4=CC(=O)C=C[C@]4(C)[C@@]3(F)[C@@H](O)C[C@]2(C)[C@@]1(O)C(=O)CO (some centres undefined) | 0.527
Cc1c(-c2ccc(O)cc2)n(Cc2ccc(OCCN3CCCCCC3)cc2)c2ccc(O)cc12 | 0.653
CC(C)C1CCC(C(=O)N[C@H](Cc2ccccc2)C(=O)O)CC1 (some centres undefined) | 0.384
O=C(O)CCn1c2c(c3ccccc31)C[C@H](NS(=O)(=O)c1ccc(F)cc1)CC2 | 0.766
CCCCS(=N)(=O)CCC(N)C(=O)O (centres undefined) | 0.0952
CCN(CC)CCn1c(=O)c(Cc2ccc(OC)cc2)nc2ccccc21 | 0.628
CCCN[C@H]1CCc2nc(N)sc2C1 | 0.718
O=C(NCC1CN(c2ccc(N3CCOCC3=O)cc2)C(=O)O1)c1ccc(Cl)s1 (centres undefined) | 0.507
CC1=NN(c2ccccc2)C(=O)C1 | -3.3
CCN(CC)CC#CCOC(=O)C(O)(c1ccccc1)C1CCCCC1 (centres undefined) | 0.607
NC(=O)c1ccc2[nH]ccc2c1 | -0.184

Test system: not listed separately
Test: qHTS profiling for inhibitors of Plasmodium falciparum proliferation (AID 504749); further: nearly all actives have a fitted effect of over 60% in size; further: potency means the concentration at half of the fitted maximal effect;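 on activity, negative = inhibition: 0% = DMSO vehicle and full inhibition = artemisinin control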
Conditions: P. falciparum in erythrocytes, SYBR Green DNA, 72 h; at 28.7 µM (top of the series); parasite line A
Outline: (§1)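 P. falciparum-infected erythrocytes (0.3% parasitemia, 2.5% hematocrit) incubated with compound 72 h at 37 C, 5% CO2. Parasite DNA detected by SYBR Green after lysis, overnight at room temperature; normalised to 0.29 uM artemisinin and DMSO.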

SMILES | activity, negative = inhibition
NCCCC(O)(P(=O)(O)O)P(=O)(O)O | 5.33% (inactive)
Cn1nnc2c(C(N)=O)ncn2c1=O | 6.45% (inactive)
CCCN[C@H]1CCc2nc(N)sc2C1 | 16.7% (inactive)
CC1=NN(c2ccccc2)C(=O)C1 | 3.27% (inactive)

Same assay, conditions: P. falciparum in erythrocytes, SYBR Green DNA, 72 h; at 28.7 µM (top of the series); parasite line B

SMILES | activity, negative = inhibition
NCCCC(O)(P(=O)(O)O)P(=O)(O)O | 1.25% (inactive)
Cn1nnc2c(C(N)=O)ncn2c1=O | 3.99% (inactive)
CCCN[C@H]1CCc2nc(N)sc2C1 | 18.6% (inactive)
CC1=NN(c2ccccc2)C(=O)C1 | -12.4% (inactive)

Test system: 3D7
Test: as above
Conditions: P. falciparum in erythrocytes, SYBR Green DNA, 72 h; series mostly up to 28.7 µM; activity, negative = inhibition: at the top concentration
Outline: as §1

SMILES | Potency | activity, negative = inhibition
CN(C)c1ccc(C(=C2C=CC(=[N+](C)C)C=C2)c2ccc(N(C)C)cc2)cc1 | 282 nM (active) | –
NCCCC(O)(P(=O)(O)O)P(=O)(O)O | – | 3.41% (inactive)
CCn1cc(C(=O)O)c(=O)c2cc(F)c(N3CCNCC3)cc21 | – | -13.1% [at 12.8 µM] (inactive)
Cn1nnc2c(C(N)=O)ncn2c1=O | – | -1.16% (inactive)
CCCN[C@H]1CCc2nc(N)sc2C1 | – | 1.11% (inactive)
CC1=NN(c2ccccc2)C(=O)C1 | – | -10% (inactive)

Test system: 7G8
Test: as above
Conditions: P. falciparum in erythrocytes, SYBR Green DNA, 72 h; series mostly up to 28.7 µM; activity, negative = inhibition: at the top concentration
Outline: as §1

SMILES | Potency | activity, negative = inhibition
CN(C)c1ccc(C(=C2C=CC(=[N+](C)C)C=C2)c2ccc(N(C)C)cc2)cc1 | 251 nM (active) | –
NCCCC(O)(P(=O)(O)O)P(=O)(O)O | – | 3.47% (inactive)
CCn1cc(C(=O)O)c(=O)c2cc(F)c(N3CCNCC3)cc21 | – | -20.5% [at 12.8 µM] (inactive)
Cn1nnc2c(C(N)=O)ncn2c1=O | – | -12.1% (inactive)
CCCN[C@H]1CCc2nc(N)sc2C1 | – | 12.7% (inactive)
CC1=NN(c2ccccc2)C(=O)C1 | – | -26.1% (inactive)
